In all, about 110,000 compounds were measured (“z-score”: median about -0.1, highest 2% from about 2 on). This is one part of a sample in which the highest values are shown more often than they occur. Activity calls are given as the source filed them.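 How the source made its calls: active means z-score in the third read window above 3 or below -3; inactive means the rest.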
What follows are compounds tested against Metabotropic glutamate receptor 8 (Rattus norvegicus) (UniProt P70579) (assay: mGluR8 Gi/Go-coupled signaling modulation – cell-based, rat, thallium flux, HTS, primary screen (AID 488969)). Conditions: HEK293 rat mGluR8, GIRK (G protein-gated inwardly rectifying potassium channel) thallium flux, FluoZin2; at 10 µM; stronger effect = higher value; submaximal glutamate (EC20) added with thallium.
Metabotropic glutamate receptor 8 (Rattus norvegicus), sequence (P70579 whole entry, looked up): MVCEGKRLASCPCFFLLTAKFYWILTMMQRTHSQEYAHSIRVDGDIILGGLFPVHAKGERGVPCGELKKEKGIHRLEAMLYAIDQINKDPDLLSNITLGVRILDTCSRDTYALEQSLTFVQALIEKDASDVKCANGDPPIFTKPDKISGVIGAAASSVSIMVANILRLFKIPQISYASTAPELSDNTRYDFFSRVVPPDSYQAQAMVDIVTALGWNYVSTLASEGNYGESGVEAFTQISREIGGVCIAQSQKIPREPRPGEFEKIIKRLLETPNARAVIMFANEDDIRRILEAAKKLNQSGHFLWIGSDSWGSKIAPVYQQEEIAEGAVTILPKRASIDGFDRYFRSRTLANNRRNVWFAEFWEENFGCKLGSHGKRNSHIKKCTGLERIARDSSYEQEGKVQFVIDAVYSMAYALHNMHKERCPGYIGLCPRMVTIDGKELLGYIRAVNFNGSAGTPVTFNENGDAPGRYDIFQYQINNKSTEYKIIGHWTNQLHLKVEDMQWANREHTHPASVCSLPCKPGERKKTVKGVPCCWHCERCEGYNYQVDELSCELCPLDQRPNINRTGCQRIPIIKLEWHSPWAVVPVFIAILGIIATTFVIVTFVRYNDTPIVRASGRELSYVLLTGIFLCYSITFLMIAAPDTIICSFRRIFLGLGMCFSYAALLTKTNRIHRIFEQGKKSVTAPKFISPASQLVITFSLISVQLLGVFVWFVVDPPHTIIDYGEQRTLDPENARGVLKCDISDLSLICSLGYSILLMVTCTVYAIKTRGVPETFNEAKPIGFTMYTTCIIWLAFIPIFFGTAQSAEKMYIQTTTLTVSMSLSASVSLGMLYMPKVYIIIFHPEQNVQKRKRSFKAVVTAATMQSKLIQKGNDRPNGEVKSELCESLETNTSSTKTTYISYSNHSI

| Structure (SMILES) | z-score |
| --- | --- |
| COCCCNCCCOc1ccc(Cl)cc1Br | 3.75 (active) |
| CCCn1nc(C(=O)NCCN2CCOCC2)c2ccccc2c1=O | 0.608 |
| CCC(=O)N/C(=N/c1nc(C)cc(C)n1)Nc1cccc(OC)c1 | 0.0375 |
| Cc1ccc(NC(=S)NNC(=O)c2cn(C)nc2C)cc1 | 0.188 |
| Cc1ccc(N2C(=S)N=C(Nc3ccccc3C)C23CCOC(C)(C)C3)cc1 (configuration not stated) | 15 (active) |
| O=C(NCCO)NC(=S)c1ccccc1 | -0.169 |
| COc1cccc(CNCc2ccc(SC)cc2)c1OC | -0.19 |
| Nc1nnnn1/N=C/c1ccccc1OCc1ccccc1 | -0.208 |
| CCOc1cc(-c2nc(-c3cc(OC)c(OC)c(OC)c3)no2)cc(OCC)c1OCC | 0.87 |
| Cc1ccc(CSc2ncnc3c2cnn3-c2ccc(C)cc2)cc1 | 1.75 |
| O=C(c1ccccc1)c1ccc(Oc2ncccn2)cc1 | -0.321 |
| Cc1nn(CC(O)COc2ccc3c(c2)CCC3)c(C)c1C (configuration not stated) | -0.0908 |
| CCOC(=O)Nc1sc2c(c1C#N)CCCC2 | 0.504 |
| Cc1nc(NC(=S)NC(=O)c2ccccc2)sc1C(=O)N(C)C | -0.185 |
| O=C(NNC(=O)c1ccc2c(c1)OCO2)NC12CC3CC(CC(C3)C1)C2 | -0.287 |
| Cc1ccc(CNC(=O)c2ccc3c(=O)n(CCCN4CCCC4=O)c(=S)[nH]c3c2)cc1 | -0.167 |
| CNC(=S)N1CCN(c2cccc(OC)c2)CC1 | 0.273 |
| C/C(=N/NC(=O)c1cc(Cl)ccc1O)C12CC3CC(CC(C3)C1)C2 | 3.19 (active) |
| O=C(CCc1ccccc1)N1CCN(c2ccccn2)CC1 | -0.254 |
| c1csc(-c2nnc(NC3CCCCC3)c3ccccc23)c1 | -1.27 |
| COc1ccccc1N1C(=O)C2ON(c3ccccc3)C(c3ccc(N(C)C)cc3)C2C1=O (configuration not stated) | 0.0686 |
| CCn1c(=NC(=O)CSC(C)=O)sc2cc(F)ccc21 | 0.658 |

| Structure (SMILES) | z-score |
| --- | --- |
| Cc1ccsc1/C=N/NC(=O)c1cccs1 | 0.356 |
| CCOC(=O)c1c(NC(=S)Nc2ccc(C)cc2)sc2c1CCC2 | -0.0357 |
| Cc1cc(N2C(=O)CC(Cc3ccccc3)C2=O)no1 (configuration not stated) | -0.0586 |
| CC1Oc2ccccc2C=C1/C=N/NC(=O)c1ccccc1 (configuration not stated) | 1.9 |
| O=C(Nc1nnc(-c2cccs2)o1)c1ccco1 | -0.203 |
| Cc1cccc(NS(=O)(=O)c2ccc3c(c2)OCCO3)c1 | 2.76 |
| S=c1[nH]nc(-c2ccc3ccccc3n2)o1 | -0.153 |
| COc1ccc(N=C2C(=Nc3ccc(OC)cc3)N(c3ccc(OC)cc3)C(=S)N2C)cc1 | -0.0804 |
| Nn1c(SCc2cccc3ccccc23)nnc1-c1ccco1 | 0.217 |
| NNc1nc2c(F)cc(F)cc2s1 | -0.193 |
| COc1ccc(S(=O)(=O)N2CCN(C(=O)NCc3ccccc3)CC2)cc1 | -0.0685 |
| CC(C)C(=O)NCCSc1c[nH]c2ccccc12 | -0.143 |
| COc1cccc(C(=O)NC(C)c2ccc(Br)cc2)c1 (configuration not stated) | -0.143 |
| Cc1cc(C)cc(OCCCCCNCCO)c1 | -0.911 |
| NC(=O)Nc1cccc2ccccc12 | 4.53 (active) |
| COc1cccc(C(=O)CSc2nnc(-c3cc(OC)cc(OC)c3)o2)c1 | 0.263 |
| COc1ccc(-c2nnc(SC(C)C(=O)Nc3cccc(Cl)c3)o2)cc1 (configuration not stated) | -0.517 |
| CCOc1ccccc1N1CCN(C(=S)NC(=O)C23CC4CC(CC(C4)C2)C3)CC1 | 4.1 (active) |
| Cc1cc2c(cc1C)NC1(C(=O)Nc3ccccc31)C1=C(CC(C)(C)CC1=O)N2 (configuration not stated) | 0.0524 |
| CCOC(=O)c1c(-c2ccccc2)oc2ccc(O)c(CN(C)C)c12 | -0.204 |
| Fc1ccccc1N1CCN(CCCNc2ccc3nncn3n2)CC1 | 0.731 |
| c1ccc(N(c2ccccc2)c2nc(-n3ccnc3)nc(-n3ccnc3)n2)cc1 | -0.953 |

| Structure (SMILES) | z-score |
| --- | --- |
| O=C(CSc1nc2ccccc2[nH]1)NC1CCCc2ccccc21 (configuration not stated) | 2.41 |
| CSc1nc2nccc(-c3ccc(-c4ccccc4)cc3)n2n1 | -0.5 |
| Cc1ccc(CNC(=O)C2C3C=CC4(CN(Cc5cccnc5)C(=O)C24)O3)cc1 (configuration not stated) | -0.0986 |
| CCOC(=O)C1CCN(C(=O)c2cc(OCC)c(OCC)c(OCC)c2)CC1 | 0.856 |
| CC1CC1C(=O)OCC(=O)Nc1ccc(N=Nc2ccccc2)cc1 (configuration not stated) | 0.616 |
| CCC(C)NC(=O)CSc1nc2ccccc2c(=O)n1Cc1ccc(OC)cc1 (configuration not stated) | 3.19 (active) |
| Cc1cccc(Nc2nc(N)c([N+](=O)[O-])c(N3CCCC(C)C3)n2)c1 (configuration not stated) | -0.0648 |
| O=C(Nc1ccccc1Sc1ccccc1)C1CCCO1 (configuration not stated) | -0.775 |
| Nc1sccc1C(=O)c1ccccc1 | 11 (active) |
| CNC(=S)N/N=C(\C)c1ccc(N2CCOCC2)cc1 | 0.456 |
| COc1ccc(-n2c(=S)[nH]c3sc4c(c3c2=O)CCc2ccccc2-4)cc1 | 0.114 |
| Cc1nc(-c2ccccc2)sc1C(=O)CSc1ccc(Br)cc1 | -0.108 |
| CCN1CCN(CCCCSc2ccccc2)CC1 | -0.152 |
| CCC1(C)Cc2c(sc3c2c(=O)n(C)c2nnc(SCc4ccccc4)n32)CO1 (configuration not stated) | -0.196 |
| O=C(NNc1ccccc1Br)C(=O)n1ccc2ccccc21 | 2.23 |
| FC(F)Oc1ccccc1NC(=S)Nc1cccc(Cl)c1Cl | 3.76 (active) |
| COC(=O)C1C2C=CC3(CN(C4CCCC4)C(=O)C13)O2 (configuration not stated) | -1.65 |
| COc1ccc(-c2cc(C#N)nc(N3CCN(c4ccccc4)CC3)n2)cc1 | -0.103 |
| CCc1ccc(NC(=O)c2cnc3n(c2=O)CCS3)cc1 | 2.53 |
| COc1cc2cc(CN(CCc3ccccc3C)C(=S)NCCCN(C)C)c(=O)[nH]c2cc1OC | 0.66 |
| O=C(N/N=C/c1cccs1)C1COc2ccccc2O1 (configuration not stated) | 0.238 |
| COc1ccc(CCNC(=O)CCSc2nc(-c3ccco3)cc(C(F)(F)F)n2)cc1OC | -2.59 |

| Structure (SMILES) | z-score |
| --- | --- |
| CN(C)CCCN1C(=O)CSC1c1ccccc1 (configuration not stated) | -0.244 |
| Cc1ccc2nc(SC(C(=O)Nc3ccc(F)cc3)c3ccccc3)[nH]c2c1 (configuration not stated) | -0.117 |
| COC(=O)c1ccc(C2C(Oc3ccc(OC)cc3)C(=O)N2CCc2ccc(OC)c(OC)c2)cc1 (configuration not stated) | -0.234 |
| CCC1=NC(c2ccc(OC)cc2OC)N(O)C1(C)C (configuration not stated) | -0.547 |
| c1ccc(C2(c3ccccc3)OCC(Cn3cncn3)O2)cc1 (configuration not stated) | 0.218 |
| C=CCNC(=O)C1CC(=O)N(c2ccc(OCC(=O)Nc3ccccc3)cc2)C1 (configuration not stated) | 4.85 (active) |
| CC(C)OC(=O)c1cccnc1SCC(=O)N(C)c1ccccc1 | -0.698 |
| CCOC(=O)COc1ccc(S(=O)(=O)Nc2ccc(C)cc2)cc1 | -0.352 |
| CCC(C)n1c(SCC(=O)Nc2cc(C)on2)nc2ccccc2c1=O (configuration not stated) | 0.0932 |
| O=C(/C=C/c1ccc(S(=O)(=O)N2CCOCC2)cc1)NCc1ccccc1 | -0.687 |
| COc1c2occc2c(OC)c2c(=O)cc(C(F)(F)F)oc12 | 2.92 |
| COc1ccc(CCNC2=NCC(C)S2)cc1 (configuration not stated) | 0.0523 |
| CCC(=O)Nc1nnc(SCCOC)s1 | 0.214 |
| Cc1ccc(Nc2ccc(S(=O)(=O)N3CCOCC3)cc2[N+](=O)[O-])c(C)c1 | 1.29 |
| O=C(c1cccc(-n2cnnn2)c1)N1CCOCC1 | -0.145 |
| COc1ccc(CNC(=O)C2CCCN(c3nc4ccccc4o3)C2)c(OC)c1 (configuration not stated) | 0.18 |
| O=C(O)c1cccc(-n2cnnn2)c1 | -0.667 |
| COc1ccc(Br)cc1CN1CCCCCCC1 | 0.169 |
| CCc1ccc(-n2cc(-c3ccc([N+](=O)[O-])cc3)[nH]c2=S)cc1 | 0.69 |
| CN(CCC#N)C(=S)Nc1ccc(Oc2ccccc2)cc1 | -0.139 |
| CCC(C)(C)NC(=O)C(c1ccc(F)cc1)N(Cc1ccco1)C(=O)c1cnccn1 (configuration not stated) | 3.05 (active) |
| CC(C)c1nc2cc3ccccc3cc2[nH]1 | 0.396 |

| Structure (SMILES) | z-score |
| --- | --- |
| CC(=O)N=C1SC2CS(=O)(=O)CC2N1c1ccc(-c2nc3ccc(C)cc3s2)cc1 (configuration not stated) | 0.0589 |
| O=C(Nc1nc2c(s1)CCCC2)Oc1ccccc1 | -0.198 |
| CCn1c(NC(=S)Nc2ccccc2)nc2ccccc21 | 15.2 (active) |
| CCOC(=O)c1c(C)nc2sc3c(=O)n(-c4ccc(C(C)=O)cc4)cnc3c2c1-c1ccc(Cl)cc1 | -0.533 |
| CC(C)(C)NC(=O)C(=O)NNC(=O)COc1ccc(Br)cc1 | 1.89 |
| Oc1[nH]c2ccccc2c1N=Nc1nc2ccccc2s1 | 2.12 |
| CC(Cc1ccccc1)NC(=O)c1ccc([N+](=O)[O-])cc1 (configuration not stated) | -0.0984 |
| O=C(CSc1nnnn1-c1ccccc1)N1CCCc2ccccc21 | -0.861 |
| CC(C)C(=O)NC(=S)Nc1ccccc1C(F)(F)F | 0.0217 |
| O=[N+]([O-])c1cccc(S(=O)(=O)N2CCC(c3nc(-c4ccncc4)no3)CC2)c1 | -0.207 |
| O=C(O)CCSc1nc2ccccc2n1CCOc1ccccc1 | 0.105 |
| Cn1c(C(=O)NCCCN2CCN(c3ccccc3F)CC2)cc2c(=O)n(C)c3ccccc3c21 | 2.46 |
| CN(C)c1ccc(/C=N\Nc2nc(-c3ccccc3)cc(=O)[nH]2)cc1 | -0.138 |
| O=C(NC(=S)Nc1ccc(N2CCOCC2)cc1)c1ccc(Cl)cc1 | 0.272 |
| Fc1cccc2sc(Nc3nnc(-c4ccccc4)o3)nc12 | 17.1 (active) |
| C/C(=N\Nc1nc2ccccc2[nH]1)c1ccc(Cl)s1 | -1.3 |
| O=C(Nc1ccc(Br)cc1)c1ccc(N2C(=O)C3CC=CCC3C2=O)cc1 (configuration not stated) | 0.106 |
| CCN(CC)CCCNC(=O)c1cc(-c2ccc(Cl)cc2)on1 | 1.7 |
| O=C(O)CN=C(NS(=O)(=O)c1ccccc1)c1ccccc1 | 4.61 (active) |

— PubChem BioAssay AID488969 (Vanderbilt High Throughput Screening Facility, 2010)
